Assay results published in the supplement of paper PMC6555819.

Legend:
Assay in all cases: PBM binding z-score (relative to random genomic background probes); higher = stronger binding; sequences stand for … in GC…GCGATTGACAGCGTAGAATGAAGG
[1] = system: RARb homodimer (NR concentration 270 nM)
Procedure, shortened: (§1)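 Binding z-scores take random background probes as their reference. They come from custom Agilent 4×180K protein-binding microarrays incubated 1 h with ligand-free nuclear receptor dimers, with antibodies against each partner (one per run) detecting binding. Scanned fluorescence was regression-normalized.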

[2] = system: RARg:RXRa (NR concentration 270 nM, RXRa partner concentration 90 nM)
Procedure, shortened: as §1

[3] = system: RARg homodimer (NR concentration 270 nM)
Procedure, shortened: as §1

[4] = system: RXRa DBDmut IVT, anti-RXR (DBD mutation: RXRa K156A/R161A, NR concentration 90 nM)
Procedure, shortened: as §1

[5] = system: RXRa homodimer (NR concentration 180 nM)
Procedure, shortened: as §1

[6] = system: THRa:RXRa (NR concentration 90 nM, RXRa partner concentration 90 nM)
Procedure, shortened: as §1

[7] = system: THRa homodimer (NR concentration 90 nM)
Procedure, shortened: as §1

[8] = system: VDR homodimer (NR concentration 270 nM)
Procedure, shortened: as §1

Row | Sequence | PBM binding z-score [1] | PBM binding z-score [2] | PBM binding z-score [3] | PBM binding z-score [4] | PBM binding z-score [5] | PBM binding z-score [6] | PBM binding z-score [7] | PBM binding z-score [8]
1 | TATGCAGGGTCAAAGGCCAGAGTACGAATGTCGA | 3.43 | 5.45 | 4.89 | 2.39 | 6.81 | 3.45 | 0.361 | 2.66
2 | GCTATTGGTTGAAAGGGCAACCGAATGATTCTCG | 1.94 | 1.33 | 1.27 | 0.0979 | 1.32 | 0.466 | -0.293 | 0.0908
3 | TCAAGTAGGTTAGGGGCATTCAGAATGGCGTCGA | 1.23 | 0.789 | 0.56 | 1.29 | 1.08 | 1.45 | 0.575 | 1.48
4 | CGAACGAGGGCATGATTTGATAGCAAATGCCGAT | 0.522 | 0.771 | 1.19 | 1.99 | 0.631 | 0.985 | -0.278 | 0.561
5 | CCTAGCTGGTCAGGAGGTCACACACCGGATATGA | 4.31 | 5.14 | 4.44 | 0.548 | 4.69 | 3.36 | 2.01 | 2.14
6 | ATCACTAGGTAAAAGTTCAGTGAATCCCGAGGAT | 2.5 | 2.11 | 1.85 | 0.717 | 1.85 | 1.32 | 0.468 | 1.8
7 | CCAGATAGGTGAGAAGGTAACTCAGCCTCGATTA | 0.492 | 0.647 | 0.649 | 0.238 | 0.44 | 0.177 | -0.0242 | -0.157
8 | GCGACTGGGGCATCAGCAGGTTACCGTAACTTAA | 1.14 | 0.702 | 0.193 | -0.433 | 0.309 | 1.03 | -0.152 | -0.576
9 | CCTCGGAGGACAGAAGGTCGGAGCTGTCCGCTTT | 1.03 | 0.91 | 0.81 | -0.0663 | -0.268 | 0.396 | -0.577 | -0.651
10 | CGTCCGAGGTCAGCAGGTCAGTGAAAGCGACGTG | 4.89 | 6.81 | 7.31 | 2.99 | 6.26 | 4.09 | 2.53 | 2.44
11 | TGTAGTTGGTCAAAGGTCACACACTCGAAATGCG | 4.97 | 7.09 | 6.06 | 1.24 | 8.07 | 4.1 | 2.18 | 2.51
12 | ACAATGAGGTTATACGTAGATCAGGGAAGAAAGT | 0.975 | 1.89 | 1.55 | 2.02 | 2.16 | 2.13 | 0.593 | 1.28
13 | TCTATTAGTTGAAAGGCAACCGACGAGTCCGTTT | -0.227 | 0.248 | 0.111 | 1.66 | 0.759 | 0.0956 | 0.0862 | 1.08
14 | TCAGATAGGTAAACAGGTGAAAGTCCGTAAGTTA | 0.841 | 0.678 | 0.219 | 1.48 | 1.01 | 0.664 | 0.307 | 0.407
15 | ATCTCTAGGTAAAAGTTCAGTGCATCCCGAGGAT | 2.59 | 1.85 | 1.81 | 0.951 | 1.49 | 1.43 | 0.48 | 2.21
16 | CCTACTGGCCCAAGGTCATTGATCAGTCAAAGCA | 3.58 | 3.48 | 2.65 | 1.58 | 3.16 | 3.57 | 2.81 | 2.79
17 | TCTAGTTGGTCACCGAGGTCACACACGACGGGTA | 4.5 | 4.8 | 4.64 | 1.4 | 5.06 | 4.2 | 4.2 | 3.89
18 | ACTCCGAGGACAAAGGTCAGAGCTACGCCAGTGA | 4.47 | 6.28 | 5.92 | 1.97 | 6.11 | 4.27 | 2.29 | 1.67
19 | CCTAGCAGGCCAGGGTCAATCAAGCATTTCGCTT | 2.92 | 3.32 | 2.33 | 0.381 | 4.06 | 3.05 | 0.553 | 1.07
20 | CCTATTAGTTGACCATAAGGGCAACCTAAGCTCG | 2.22 | 1.47 | 1.24 | 0.437 | 0.949 | 2.16 | 1.8 | 0.755
21 | TCTAGTGGGTCACGGAGGTCACACACGACGGGTA | 4.95 | 6.73 | 7.18 | 1.53 | 7.69 | 4.26 | 2.34 | 6.17
22 | AGAACGAGGGCAGTGAGTTGATAGCACGGGTGGC | 0.73 | 0.413 | 0.886 | 1.24 | 0.269 | 0.176 | -0.413 | 2.23
23 | ATCTCTAGGTCACCAAGTTCAGTGAATGCCGAAC | 4.45 | 5.35 | 6.25 | 2.74 | 4.73 | 3.89 | 3.22 | 6.15
24 | GCTAGGTGGTCAGTAAAAGGTCACACACCGGTCG | 5.21 | 6.23 | 5.47 | 0.0546 | 5.57 | 3.55 | 1.73 | 2.03
25 | GCTAGCAGGCCATTTGGGTCATTCAATGACGGGC | 1.64 | 0.979 | 1.01 | 0.394 | 0.908 | 1.82 | 0.24 | 1.21
26 | TTACCAAGGTGCAAGGTCGTTGATGCACGCCTTG | 1.21 | 0.66 | 0.411 | 1.33 | 1.54 | 1.62 | 0.68 | 2.9

Row | Sequence | PBM binding z-score [1] | PBM binding z-score [2] | PBM binding z-score [3] | PBM binding z-score [4] | PBM binding z-score [5] | PBM binding z-score [6] | PBM binding z-score [7] | PBM binding z-score [8]
27 | ACCGAAAGGTCGAGGTGAGTATAGAGAAAGGGAA | 2.81 | 4.28 | 4.43 | 0.832 | 4.35 | 2.94 | 0.707 | 0.402
28 | CCTAGTTGGTCAAGGCCACACACGCTATAGGTAC | 1.52 | 0.785 | 1.19 | 0.685 | 0.442 | 1.07 | 1.18 | 0.836
29 | GCGACTGGGGCATCAGCAGATTACCATAACTTAA | 0.257 | -0.0173 | 0.481 | 0.186 | -0.143 | -0.135 | -0.286 | -0.431
30 | ATCGAAAGGTCGACGAGGGGAGTATACACCGTTT | 2.53 | 4.16 | 4.01 | 1.29 | 4.27 | 2.18 | -0.0563 | 0.446
31 | ATCGAAAGGTCTACGAGGTGAGTATACACCGTTT | 1.01 | 1.32 | 1.56 | -0.0758 | 1.11 | 2.26 | 0.606 | 0.124
32 | CCGACTGCGGCAGAAAGGTTACCATACCATCCGG | 1.92 | 0.857 | 0.647 | -0.0879 | 1.57 | 1.02 | 0.00107 | -0.0446
33 | CAAACTAGGTCACCCGAAGGTCAAAGTCCGCATG | 5.43 | 7.91 | 6.9 | 2.35 | 6.29 | 4.45 | 3.04 | 4.18
34 | GCAGCTAGGTCAACTGATGGTCAGCTAAAGCTCG | 3.08 | 5.02 | 5.33 | 0.798 | 2.52 | 2.6 | 0.305 | -0.435
35 | CCTACTGGGCCATCAGGACATTGATATCAACGTT | 0.152 | 0.263 | 0.554 | -0.317 | -0.395 | 1.41 | 1.27 | 0.257
36 | GGATCGAGGGCAAAGTTGATAGCATCTGTCGACG | 1.47 | 2.12 | 1.7 | 2.4 | 2.08 | 1.39 | -0.165 | 1.94
37 | CCTTACGGCTCACTGACAGGTTATAGCATTTGGA | 0.213 | 0.216 | 0.301 | 0.689 | 0.388 | 0.0321 | 0.195 | -0.0205
38 | ATATGTAGGTTATGGGGTCATTCAGTTTGCGCAT | 4.16 | 5.29 | 3.67 | 2.9 | 6.67 | 4.35 | 4.19 | 7.28
39 | CCTCGCAGGACAACAGGAGGTCAGAGCTGCCAGA | 3.19 | 2.79 | 2.57 | 0.186 | 1.86 | 2.51 | 0.912 | 1.05
40 | CCGACTGGAGCATAAGGTTACCATAAGCCAGCCC | 1.28 | 0.447 | 0.266 | 0.0357 | 0.901 | 1.96 | 1.77 | 0.144
41 | TAGCCTAGGTAAGATCGGGCCAGTATACGCTATA | -0.638 | -0.26 | -0.321 | -1.17 | -0.364 | 1.37 | -0.927 | -0.857
42 | TCATATAGGTAAAAGGGGAAAGTCGGTGTGGTAA | 0.789 | 0.447 | 0.236 | 1.95 | 1.19 | 0.512 | 0.383 | 0.386
43 | TCTATTAGTTGTAGGGCAACCGACGAGTCCGTTT | 0.489 | 0.147 | 0.469 | 1.17 | 0.403 | 0.112 | 0.0984 | 1.13
44 | CCTACTGGGCAAAGGTCATTGATCAGTCAAAGCA | 4.39 | 6.27 | 4.92 | 1.48 | 6.88 | 3.05 | 0.287 | 2.31
45 | ATCTCTAGGTAACAGGTTCAGTGAAAGAGAGGAC | 1.15 | 0.818 | 0.667 | 0.757 | 0.828 | 1.58 | 1.34 | 2.78
46 | TCATATAGGTAAATGCTAGGTGGAAGTCCGATCT | -0.19 | 0.303 | 0.0562 | 1.28 | 0.571 | 0.0546 | -0.18 | 0.0417
47 | TGTCCAAGTTCAAAGGTAACGTAAGTATCCACAC | 2.25 | 4.05 | 3.45 | 4.24 | 5.21 | 3.05 | 0.0637 | 4.33
48 | CAAACTAGGTCACGAAAGCTCAAAGTCGAATGAC | 3.1 | 4.61 | 5.69 | 1.74 | 3.99 | 3.28 | 1.48 | 0.544
49 | ATCTCTATGTAAGACTCAGTTCAGTGAAGAACGC | 0.277 | -0.035 | 0.0537 | 0.294 | -0.183 | 0.172 | 0.339 | 1.16
50 | AATACAGGGTCATCGTAGGCCAGCGTACGCACAG | 3.68 | 5.61 | 4.89 | 2.94 | 6.47 | 4.79 | 1.37 | 3.03
51 | ACTGTTAGTTGACTTAGGGCAACCGATACGACGC | 1.09 | 1.22 | 1.25 | 0.609 | 0.472 | 1.51 | 0.731 | 0.453
52 | CCTACTGGGCCACGAAAGGTCTTTGATTCAGTGA | 1.03 | 0.285 | 0.261 | -0.372 | 0.067 | 1.06 | -0.141 | -0.432
